# HT1080 IDH1KD tx – qHTS for induction of synthetic lethality in tumor cells producing 2HG: qHTS for the HT-1080-IDH1KD cell line. HT-1080 IDH1 knockdown viability, ATP luminescence, 48 h. Potency, µM (doses to about 46.1 µM), for inactives: at the top dose activity, negative = toxicity, hits mostly cytotoxic. 360,000 compounds, 2% hits;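 note: potency is the fitted concentration of half-maximal effect; 0% = DMSO wells and -100% = cell-free medium wells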
#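 Using the IDH1-knockdown HT-1080 line run in the same batch and compound series as the NT line, viability after 48 h at 37 °C was determined by CellTiter-Glo luminescence and expressed as % activity.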
# HT1080-NT tox – qHTS for induction of synthetic lethality in tumor cells producing 2HG: qHTS for the HT-1080-NT fibrosarcoma cell line | 360,000 compounds, 1.6% hits | AID 686970, 2013 | Potency, µM (titrated, usually from 46.1 µM), for the others: at the highest dose activity, negative = less viability, usual class: cytotoxic | HT-1080-NT fibrosarcoma viability, CellTiter-Glo ATP luminescence, 48 h;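 note: NT is the 2HG producing partner of a matched IDH1 knockdown line; potency is the fitted concentration of half-maximal effect; 0% = DMSO-treated cells and -100% = media-only wells without cells; nearly all actives have a fitted effect of over 55% in size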
#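 750 cells/well, RPMI + 5% FBS; 2 h settle, compound pin-transfer, 48 h at 37 degrees C. CellTiter-Glo 10 min RT, luminescence. Normalized to DMSO and media-only wells.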
# IL1B secr inh – qHTS for Inhibitors of Inflammasome Signaling: IL-1-beta AlphaLISA Primary Screen; THP-1 LPS/ATP IL-1B secretion, AlphaLISA, 16 h; active compounds read low; activity change, % at 57.5 µM; 360,000 compounds, 4.7% hits; AID 743279, 2014; in the data active = activity change below about -50%; inconclusive = mostly about -30% to -49%
#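 Secreted IL-1B measured by AlphaLISA bead assay after 16 h compound exposure of THP-1 cells; compounds (final up to 57.5 uM) added 1 h before LPS (250 ng/mL) and ATP (1.25 mM) stimulation; lower signal means less secretion.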
# DT40 TDP1 CPT – qHTS for Inhibitors of human tyrosyl-DNA phosphodiesterase 1 (TDP1): qHTS in cells in presence of CPT; chicken DT40 Tdp1-/-;hTDP1 cells + 20 nM CPT, ATP luminescence, 48 h; Potency, µM (doses to about 46.2 µM), without a hit: top-dose activity change, negative = growth inhibition, hits mostly inhibitors; 420,000 compounds, 12% hits; note: potency is the fitted concentration of half-maximal effect; nearly all actives have a fitted effect of over 55% in size
#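 Chicken DT40 Tdp1-/- cells stably complemented with human TDP1 were seeded at 400 cells/well in medium containing 20 nM camptothecin, exposed to pin-transferred compounds, and grown at 37 °C for at least 48 hr. Viability was read as ATP luminescence.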
# DT40 TDP1 no CPT – qHTS for Inhibitors of human tyrosyl-DNA phosphodiesterase 1 (TDP1): qHTS in cells in absence of CPT | AID 686978, 2013 | DT40 Tdp1-/- hTDP1 cells, no CPT, ATP luminescence, 48 h | 420,000 compounds, 15% hits | Potency, µM (series often up to 46.2 µM), for the others: at the highest dose activity change, negative = growth inhibition, hits mostly inhibitors; note: potency is the fitted concentration of half-maximal effect; nearly all actives have a fitted effect of over 55% in size
#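 Chicken DT40 Tdp1-/- cells stably complemented with human TDP1 were seeded at 400 cells/well with DMSO in place of 20 nM camptothecin. After compound pinning, cells grew at least 48 hr at 37 °C; viability read by CellTiter-Glo luminescence.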
# Active calls of the source: *; ? = inconclusive; · = no result given; ! = repeats disagree. An excerpt weighted towards active compounds, which were near 19% of everything screened. Unless noted, calls come from the whole dose curve; as a rule, active = well fitted curve in the direction sought with a large enough effect; inconclusive = small, poorly fitted or top-dose-only effect, or another doubt; inactive = no such curve, though single readings can be large; an effect the other way counts as inactive or inconclusive. Unless noted, % is set by controls: 0 for no effect and ±100 for the full control effect.
SMILES,HT1080 IDH1KD tx,HT1080-NT tox,IL1B secr inh,DT40 TDP1 CPT,DT40 TDP1 no CPT
O=C(Nc1ccc(Br)cc1)c1ccc(F)c(S(=O)(=O)N2CCCc3ccccc32)c1,·,·,·,12µM*,8.2µM*
COc1cc(C2Nc3c(C)cc(C)cc3-c3cc(C)nn32)cc(OC)c1O (centres undefined),·,·,·,5.8µM*,4.1µM*
COc1ccc([C@@H]2COc3c(ccc4c3C=CC(C)(C)O4)C2)c(OC)c1,22%,24%,-10,2%,6%
CCOC(=O)CC(SP1(=S)OCC2(CCCCC2)CO1)C(=O)OCC (centres undefined),3%,2%,-7,-2%,-6%
O=C1/C(=C\c2ccc([N+](=O)[O-])cc2)N2CCC1CC2,-1%,11%,-64*,-14%,?
COc1ccc(/C=C2/C(=O)NC(=S)N(C3CC3)C2=O)cc1CN1C(=O)c2ccccc2C1=O,-15%,-8%,18,16µM*,23µM*
ON1C2CCCCC2N(O)C1c1ccccc1 (centres undefined),-10%,-3%,11,0%,?
Cc1ccccc1N1C(=O)CC(=O)N(c2ccccc2C)C1=O,0%,6%,5,0%,-10%
CCCCCN1C(=O)c2ccccc2[C@@]2(C(=O)OCC)Cc3cc(OC)ccc3[C@@H]12,12µM*,15µM*,·,7.3µM*,4.6µM*
O=C(CN1CCOCC1)c1cccc2ccccc12,2%,2%,-2,-24%,?
O=C(Nc1ccc(N2CCOCC2)cc1)C1CCN(S(=O)(=O)c2cccc(C(F)(F)F)c2)CC1,-7%,-2%,26,?,?
COc1ccc(CNS(=O)(=O)c2cc3c(cc2C)N(C)CCO3)cc1,-27%,4%,2,?,15µM*
COc1ccc(C2=C(C(C)=O)Sc3nnc(-c4ccc(Cl)cc4)n3N2C(C)=O)cc1OC,·,·,·,4.1µM*,2.3µM*
O=C(NCC(c1cccs1)N1CCOCC1)c1cc([N+](=O)[O-])cc([N+](=O)[O-])c1 (centres undefined),-4%,0%,-62*,-29%,?
Cc1ccsc1C(=O)C1CCCN(Cc2c(C)nn(C(C)C)c2C)C1 (centres undefined),7%,0%,36,-15%,-15%
COC(=O)c1c(C)[nH]c(C(=O)C(Cc2ccccc2)N(C)C)c1C (centres undefined),-25%,-2%,-1,?,-26%
CN1Cc2c(ccc3c2OCO3)C2C(O)Cc3cc4c(cc3C21)OCO4 (centres undefined),·,·,·,2.7µM*,1.9µM*
O=C(Nc1ccon1)c1cccn(Cc2cccc(Cl)c2)c1=O,·,·,·,-22%,-1%
C=CCc1c(C)nc(C)nc1N/N=C/c1ccc(N(C)C)cc1,-8%,-15%,20,4.6µM*,21µM*
C[C@H](CO)N1C[C@H](C)[C@H](CN(C)C(=O)N[C@H](C)c2ccccc2)OCc2ccccc2-c2c(n(C)c3ccccc23)C1=O,-8%,-3%,-5,23µM*,16µM*
COc1cc(CNCCc2ccc3c(c2)OCO3)ccc1O,-10%,-8%,4,3%,0%
COc1cc(C=C2C(=O)NC(=O)NC2=O)ccc1OCc1ccc([N+](=O)[O-])cc1,2%,16%,-14,6%,-6%
CCCCn1c(O)c(C(C)=NCc2cccnc2)c(=O)[nH]c1=O,3%,7%,20,-11%,-6%
CN(CCCC(=O)c1cccnc1)N=O,·,·,·,0%,4%
CC(C)(C)OC(=O)N1CCCC(C(=O)Nc2cccc(C(=O)NCCc3ccccc3)c2)C1 (centres undefined),0%,-6%,10,15µM*,21µM*
SMILES,HT1080 IDH1KD tx,HT1080-NT tox,IL1B secr inh,DT40 TDP1 CPT,DT40 TDP1 no CPT
CC1CC(C)CN(S(=O)(=O)c2ccc3c(c2)oc(=O)n3CC(=O)NCc2cccnc2)C1 (centres undefined),-19%,-9%,-14,?,?
O=C(NCc1ccccc1)C(=O)NCC1OCCN1S(=O)(=O)c1ccc([N+](=O)[O-])cc1 (centres undefined),5%,10%,24,?,?
C[C@@H](NC(=O)C[C@@H]1C[C@@H]2c3cc(NS(=O)(=O)c4ccc(F)cc4)ccc3O[C@@H]2[C@@H](CO)O1)c1ccccc1,2%,7%,14,?,?
O=C(CCl)NN=C(c1ccccc1)c1ccccc1,-6%,12%,-77*,5.8µM*,5.2µM*
CCCOP(=O)(OCCC)C(NC(=O)c1cc(OC)c(OC)c(OC)c1)c1ccccc1 (centres undefined),-7%,0%,0,-24%,?
CNC(C)C#Cc1ccc2c(=O)c3ccccc3oc2c1 (centres undefined),1%,-11%,-21,?,?
Cn1c(=O)cc(OCC(=O)N2CCN(C3CCCCC3)CC2)c2ccccc21,-12%,0%,29,-16%,-16%
COc1nc(C)nc(NC(=O)NS(=O)(=O)c2ccccc2Cl)n1,4%,39%,16,-25%,-4%
CCOC(=O)[C@@]1(C#N)[C@@H]2C=CC(C(N)=O)=CN2[C@@H](C(N)=O)[C@@H]1c1cccc(Cl)c1,18%,9%,19,-27%,-26%
O=C(Nc1ccc(Br)cc1)c1cccc(S(=O)(=O)N2CCc3ccccc32)c1,·,·,·,23µM*,16µM*
Nc1cccc(SC2CC(=O)N(c3ccc(Cl)cc3C(=O)c3ccccc3)C2=O)c1 (centres undefined),-7%,-26%,13,?,21µM*
CN(C)c1ccc(/C=C/c2cc[n+](C)c3ccccc23)cc1,7.3µM*,?,-102*,0.41µM*,0.23µM*
CN1Cc2ccccc2[C@@H]2c3cccc4[nH]cc(c34)C[C@H]21,·,·,·,5.2µM*,5.8µM*
O=C(Cn1ncc2ccsc2c1=O)N1CCC2(CC1)OCCO2,-13%,0%,-8,-25%,-14%
O=C1CN=C(c2ccccc2)c2cc(Cl)ccc2N1CC1CC1,·,·,·,?,24µM*
COC(=O)c1ccccc1NC(=O)c1cccn(Cc2cccc(Cl)c2)c1=O,·,·,·,?,18µM*
CCCCn1c(=O)c(C(=O)Nc2ccccc2C)c(O)c2ccccc21,6%,1%,30,8.2µM*,9.2µM*
